The list is not random: actives were taken first. Their share in the collection is about 5.7%.
Autofluor 339: intrinsic fluorescence of library compounds, ex339/em460 – biochemical, MLSMR library, data from DPM-DC assay, artefact control, profiling panel; compound autofluorescence, ex339/em460 nm, NADH buffer; active compounds read high; 1 = no-compound wells, NADH background; fluorescence fold increase at 10 µM; 65,000 tested, 5.5% active; AID 709;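 active = at 10 µM, mean starting fluorescence two-fold or more over control wells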;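 also: signal is the first read of a kinetic run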
A340 absorber: compounds absorbing at 340 nm | compound absorbance at 340 nm, fold over control | fold change at 10 µM | 65,000 tested, under 10 active;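 active = at 10 µM dose, initial 340 nm absorbance at least 2 fold that of control wells; inactive = change under 2 fold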;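 also: initial absorbance extrapolated from kinetic A340 decline of NADH oxidation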
NADH enzymes: inhibitors of enzymes used to reach an NAD/NADH endpoint. coupled PK/LDH NADH assays, four targets. IC50, µM (top dose mostly 10 µM), for the others: top-dose inhibition. 65,000 tested, 0.02% active. AID 774;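 active = single-dose screening hits from any of four coupled enzyme assays that gave an IC50 when retested across doses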;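 also: the DPM-DC format reads NADH fluorescence rather than 340 nm absorbance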
MKP-1 inh: human dual specificity phosphatase 1 inhibition; 65,000 tested, 0.15% active; inhibition, %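 (compounds tested at a single concentration somewhere between 10 and 100 µM)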; recombinant MKP-1, OMFP hydrolysis fluorescence; P28562;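 active = inhibition above about 50%, limit read from the data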;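 also: 0% = DMSO max control wells and 100% = wells with enzyme stopped by NaOH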
Cdc25B block: inhibitors of human Cdc25B phosphatase | inhibition, %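 (compounds tested at 10 µM final in the well)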 | P30305 | AID 368 | recombinant Cdc25B, OMFP fluorescence Ex485/Em525 | 65,000 tested, 0.1% active; in the data active = inhibition above about 50%
Target sequence (P30305 whole entry, looked up): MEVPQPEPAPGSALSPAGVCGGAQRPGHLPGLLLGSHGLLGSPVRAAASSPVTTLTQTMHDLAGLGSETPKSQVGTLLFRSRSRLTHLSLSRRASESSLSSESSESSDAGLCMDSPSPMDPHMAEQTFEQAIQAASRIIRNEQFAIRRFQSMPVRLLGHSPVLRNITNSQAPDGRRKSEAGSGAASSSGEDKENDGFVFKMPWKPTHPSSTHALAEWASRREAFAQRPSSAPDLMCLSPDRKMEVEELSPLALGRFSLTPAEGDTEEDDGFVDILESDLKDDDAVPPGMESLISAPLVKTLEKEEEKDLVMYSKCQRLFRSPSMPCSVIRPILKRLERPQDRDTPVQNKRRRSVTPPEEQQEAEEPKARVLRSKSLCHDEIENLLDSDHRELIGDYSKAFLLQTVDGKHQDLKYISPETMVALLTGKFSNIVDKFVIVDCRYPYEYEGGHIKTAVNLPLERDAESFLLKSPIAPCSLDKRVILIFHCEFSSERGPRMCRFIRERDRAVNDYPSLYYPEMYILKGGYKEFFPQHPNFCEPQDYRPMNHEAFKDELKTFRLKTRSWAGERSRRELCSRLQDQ
Hsp90 block: displaces geldanamycin probe from tumor Hsp90; NCI-N417 lysate Hsp90, Cy3B-geldanamycin FP displacement; inhibition, % at 30 µM; 64,000 tested, 0.35% active; AID 429;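 active = inhibition above 50%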;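 also: 0% = tracer plus lysate wells and 100% = tracer alone without lysate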
* marks the source's active call; other numbers are inactive results; nt = no result shown.

SMILES	Autofluor 339	A340 absorber	NADH enzymes	MKP-1 inh	Cdc25B block	Hsp90 block
COc1ccc2c(c1)C(C)=CC(C)(C)N2C(=O)CSc1nnc(-c2ccc(C)cc2)o1	1.1	1	2%	7	-12	-4
CC1CCCCN1CC(=O)Nc1sc2c(c1C#N)CCC2 (configuration not stated)	1.1	1.1	9%	18	3	0
COC(=O)C1=CNC=C(C(=O)OC)C1c1ccc(C(=O)OC)cc1	2.1*	1.1	9%	4	1	-5
N#CCSc1nc2ccc(N3CCCCC3)cc2c(=O)n1Cc1ccccc1	3*	1.1	5%	10	-4	-6
CCOC(=O)C(C)n1cnc2sc3c(c2c1=O)CCC3 (configuration not stated)	1.1	1	4%	12	-7	-11
CCOC(=O)c1ccc(CNC(=O)c2n[nH]c(=O)c3ccccc23)o1	1.1	1	8%	25	8	-2
COc1ccc(NS(=O)(=O)c2cc(-c3nnnn3C)ccc2OC)cc1	1.1	1	4%	4	-11	nt
OCCN1CCN(c2ncnc3c2sc2nc(N4CCOCC4)c4c(c23)CCC4)CC1	2.1*	1.2	4%	34	-18	nt
CN1CCN(C(=O)CSc2nc(-c3cccs3)cc(-c3cccs3)c2C#N)CC1	2.8*	1.1	6%	34	3	-12
CC(C)CN(CC(C)C)C(=O)C12CCC(C)(C(=O)C1)C2(C)C (configuration not stated)	1.1	1	2%	-3	-12	-5
Cc1nn(-c2ccccc2)c2[nH]c(=O)c(CNc3ccc(N4CCOCC4)cc3)cc12	1.1	0.99	5%	5	-14	1
COC(=O)c1ccc(-c2sc3nc(N4CCOCC4)c4c(c3c2N)CCCC4)o1	2.5*	1	1%	-1	-25	-9
COC(=O)c1ccc(OCCN2C3=NCCN3c3ccccc32)cc1	1.1	1	5%	-10	4	0
O=C1CC(C2CCCO2)C(=O)N1c1cccc(Cl)c1 (configuration not stated)	1.1	1	0%	7	-13	1
CCCn1c(SCc2cc(=O)oc3ccc4ccccc4c23)n[nH]c1=O	2.1*	1.1	9%	27	-2	-1
COc1ccc2c(-c3ccccc3)cc(N3CCOCC3)nc2c1	2.9*	1	9%	9	-2	0
Cc1cc(NC(=O)c2cc(-c3ccccn3)nc3ccccc23)no1	1.2	1.1	8%	15	1	-5
C#CCNc1nc(CC)nc2c1nnn2Cc1ccccc1F	1	0.96	5%	4	-4	-2
CCOc1ccc2[nH]c(=O)c(CN(CC3COCCO3)C(=O)c3ccco3)cc2c1 (configuration not stated)	4*	1	11%	19	-4	-1
COc1ccccc1-c1c(C)nn2c(C)cc(C)nc12	1.1	1	5%	-7	1	0
COC(=O)CNC(=O)c1nn(-c2cccc(OC)c2)c(=O)c2ccccc12	1.1	1	3%	-9	3	1
CCOC(=O)c1cnc2c(C)cccc2c1NCc1ccco1	1.4	1.1	8%	11	-9	nt
COCCn1c(=O)[nH]c2cc(C(=O)NCC3CCCO3)ccc2c1=O (configuration not stated)	1.5	0.99	9%	-6	-5	nt
N#Cc1nc(-c2ccc(OCc3ccccc3Cl)cc2)oc1NCCCn1ccnc1	2.3*	1.1	1%	28	-7	-1
NCCNS(=O)(=O)c1cccc2cnccc12	nt	nt	nt	nt	nt	0
SMILES	Autofluor 339	A340 absorber	NADH enzymes	MKP-1 inh	Cdc25B block	Hsp90 block
COc1ccc2c(c1)OCC1=C2CCC2(C)C(=O)CC=C12 (configuration not stated)	3.6*	1.1	7%	4	11	-54
COc1ccccc1-c1nnc(NC(=O)c2ccc(S(=O)(=O)N(C)Cc3ccccc3)cc2)o1	3*	1	5%	26	-1	-3
Cc1ccc(CNC(=O)c2ccc(CN3CCOCC3)cc2)cc1	1.1	1	5%	7	-11	nt
COc1cccc2c3c(c(C)nc12)CC(C)O3 (configuration not stated)	3.7*	1	5%	4	-9	2
OC[C@H]1O[C@@H](n2cnc3c(NC4CCCC4)ncnc32)C(O)[C@H]1O (some centres not stated)	nt	nt	nt	nt	nt	3
Cc1ccc2[nH]c(=O)c(CN(CCN3CCOCC3)C(=O)Nc3ccc(F)cc3)cc2c1	1.2	1	6%	8	5	-3
O=C(CSc1ncccc1-c1nc2ccccc2[nH]1)NCc1ccco1	1.7	1	8%	2	11	-11
CNc1nnc(-c2cc3ccccc3oc2=O)s1	2.3*	1.1	4%	-10	-7	1
COCCN(CCOC)C(=O)c1sc2nc(-c3ccccc3)cn2c1C	1	1	9%	-3	-27	-1
Cc1ccc2oc(=O)c3cc(C(=O)NCCN4CCN(C)CC4)sc3c2c1	2.2*	1.2	9%	2	1	-2
CCOc1cc(C2C(C#N)=C(N)Oc3n[nH]c(-c4ccccc4)c32)ccc1O (configuration not stated)	1.2	1	0%	14	65*	1
c1csc(C2C3=C(Nc4ncnn42)c2ccccc2OC3)c1 (configuration not stated)	2.3*	1.1	6%	-24	3	-7
CCNc1nc2nonc2nc1NCC	1.1	1.1	9%	-37	-8	2
O=C(Cn1nc(C(F)(F)F)c2c1CCC2)N1CCN(c2ccccc2)CC1	1.1	1	1%	14	-6	-2
COC(=O)Cc1c(C)c2ccc(OC(=O)c3ccco3)cc2oc1=O	2.1*	1.1	9%	2	-10	-2
CCOC(=O)c1cc2sccc2n1CC(=O)c1ccc2c(c1)OCCO2	1	1	5%	3	8	-4
CCc1cc(C(=O)OC)c(NC(=O)c2cc(Br)cs2)s1	2.2*	1.1	0%	0	-3	0
CC(C)=CCC(C)(C)C1OCCN1C(=O)Nc1ccccc1 (configuration not stated)	1.1	1	6%	-10	4	1
COC(=O)CC(=O)CSc1nc2c(cc1C#N)CCCCC2	3.9*	1.1	0%	5	-5	-11
c1nc(N2CCNCC2)c2sc3nc(N4CCOCC4)c4c(c3c2n1)CCC4	2.1*	1.1	2%	-4	-23	nt

Source: PubChem BioAssay
